SMN2 splice enh: enhancers of SMN2 splice variant expression; HEK293 SMN2-luciferase splicing reporter, luminescence, 30-36 h; Potency, µM (doses to about 46.1 µM), for inactives: top-dose activity change, positive = activation, actives largely listed as activators; hit rate 2.8% among 210,000; AID 1458; further: % of control where 0% means no effect; nearly all actives have a fitted effect of over 55% in size
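qHTS luciferase splicing reporter: luminescence rises when SMN2 exon 7 is included in transfected HEK293 cells. Compound exposure lasted 30-36 h at 37C, with 4.5 mM final sodium butyrate as control, followed by a ONE-Glo read.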
Rab9 prom act: activates the Rab9 promoter. Potency, µM (top dose mostly 9.22 µM), for inactives: at the highest dose activation, negative = inhibition, hits mostly activators. Huh7 Rab9 promoter-luciferase reporter, luminescence, 24 h. hit rate 2.8% among 320,000; further: % of control where 0% means no effect; nearly all actives have a fitted effect of over 60% in size
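Promoter activation is measured as luciferase luminescence in Huh7 cells stably transfected with a Rab9 promoter–luciferase construct, following 24 h compound exposure at 37 °C and 10 min reagent incubation at ambient temperature.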
FLuc modulator: counter-screen for miR-21 project: firefly luciferase inhibitors or activators; purified FLuc, Km substrates, luminescence inhibition; Potency, µM (highest dose often 57.5 µM), for inactives: at the top dose activity change, negative = inhibition, usual class: inhibitors; hit rate 6.9% among 360,000;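 further: plate controls were vehicle for no effect and reference inhibitor for full effect; nearly all actives have a fitted effect of over 55% in size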
Target sequence (P08659 whole entry, looked up): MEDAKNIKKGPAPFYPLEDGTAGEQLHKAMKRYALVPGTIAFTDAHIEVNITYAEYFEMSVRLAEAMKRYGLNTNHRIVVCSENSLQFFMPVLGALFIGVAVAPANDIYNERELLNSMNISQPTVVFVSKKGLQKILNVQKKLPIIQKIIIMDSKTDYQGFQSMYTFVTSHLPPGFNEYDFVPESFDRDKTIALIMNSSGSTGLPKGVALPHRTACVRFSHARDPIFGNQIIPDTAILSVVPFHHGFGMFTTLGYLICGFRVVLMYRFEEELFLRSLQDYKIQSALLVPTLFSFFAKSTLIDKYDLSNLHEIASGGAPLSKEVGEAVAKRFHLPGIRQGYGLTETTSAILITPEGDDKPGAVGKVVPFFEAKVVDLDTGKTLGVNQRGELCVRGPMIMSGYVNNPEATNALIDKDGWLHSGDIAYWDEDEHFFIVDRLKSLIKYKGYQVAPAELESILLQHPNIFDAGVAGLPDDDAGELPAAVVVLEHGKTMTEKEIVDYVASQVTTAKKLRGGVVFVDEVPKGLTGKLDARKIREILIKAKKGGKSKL
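Biochemical qHTS of compounds, final roughly 60 µM downward over six points, against 10 nM purified firefly luciferase using Km concentrations of substrates (10 uM D-luciferin, 10 uM ATP) in Tris acetate pH 7.5 buffer; luminescence output.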
NPC1 prom act: activates the NPC1 promoter. Huh7 NPC1 promoter luciferase reporter, 24 h. Potency, µM (top dose mostly 9.22 µM), for the others: at the highest dose activation, usual class: activators. hit rate 2.4% among 320,000. AID 485313; further: % of control where 0% means no effect; nearly all actives have a fitted effect of over 60% in size
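Huh7 cells stably carrying NPC1 promoter–luciferase, plated in Opti-MEM with 10% FBS for 2 h, were exposed to compound in DMSO for 24 h at 37 °C; luciferase reagent was added for 10 min and luminescence read.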
ELG1 genotoxic: genotoxicity induction in ELG1-luciferase HEK293T cells; HEK293T ELG1-luciferase reporter, luminescence, 16 h; Potency, µM (doses to about 46 µM), for inactives: at the top dose activity change, positive = activation, hits mostly activators; hit rate 1.3% among 330,000; further: % of control where 0% means no effect; nearly all actives have a fitted effect of over 60% in size
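Cells (2,000/well) expressing the ELG1-luciferase fusion are dosed by pin tool and kept 16 hr at 37 °C, 5% CO2. Signal comes from ONE-Glo luciferase reagent after 30 min at room temperature.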
* marks the source's active call; other numbers are inactive results; ? = inconclusive; . = no result shown; [ ] = another dose, or the depositor's remark. Sampled rows, rich in hits. Any-hit rate of the full collection: about 7.4%. The call rests on the fitted dose curve; in most records, active means well fitted curve in the direction sought with a large enough effect; inconclusive means small, poorly fitted or top-dose-only effect, or another doubt; inactive means no such curve, though single readings can be large; an effect the other way counts as inactive or inconclusive. Potency means the concentration at half of the fitted maximal effect.

SMILES	SMN2 splice enh	Rab9 prom act	FLuc modulator	NPC1 prom act	ELG1 genotoxic
NC(=S)N/N=C/c1ccc(C23CC4CC(CC(C4)C2)C3)cc1	.	-7%	21µM*	-1%	?
CC(=O)Nc1cccc(NC(=O)CSc2cn(CC(=O)N(C(C)C)C(C)C)c3ccccc23)c1	.	.	-7%	.	.
Cc1cc(C(=O)OCC(=O)Nc2c(F)cccc2F)c(C)n1-c1ccccc1	-6%	25%	11µM*	24%	16%
O=S(=O)(NCC1CCN(c2ccc(S(=O)(=O)N3CCOCC3)cc2)CC1)c1ccc(F)cc1	.	-3%	2%	-4%	-24%
CCc1ccc(S(=O)(=O)c2nnn3c2nc(NC2CCCC2)c2sccc23)cc1	.	.	2%	.	.
COc1ccccc1N1CCN(C(=O)C2CCN(S(=O)(=O)c3cnc[nH]3)CC2)CC1	1%	.	0%	.	.
CCC(=O)Nc1ccc(NC(=O)c2cccc3c(Br)cccc23)cc1	.	7%	-3%	3%	7%
COc1cc2[nH]c(C(=O)N3CCc4ccccc43)cc2c(OC)c1OC	.	?	17µM*	24%	?
Cc1noc(C)c1COc1cccc(C(=O)Nc2ccc(OCc3ccccc3)cc2)c1	-8%	-1%	8.5µM*	0%	-10%
N#CC1(NC(=O)COC(=O)C23CC4CC(CC(O)(C4)C2)C3)CCCCC1	.	-4%	6%	-2%	7%
O=C(O)c1ccc(N/N=C/c2ccc3c(c2)OCO3)cc1	.	-59%	0.095µM*	-38%	?
Cc1ccccc1CN1CCc2nc(Nc3ccc4c(c3)OCCO4)ncc2C1	.	.	13µM*	.	.
Cc1nn2cc(-c3cccc(Cl)c3)cnc2c1Cl	13µM*	?	-20%	-12%	18%
CCOC(=O)C1(CCc2ccccc2)CCN(C(=O)Cc2nonc2C)CC1	3%	?	19µM*	-1%	12%
CN(Cc1ccco1)c1ncnc2ccc(-c3ccc4c(c3)OCCO4)cc12	.	-17%	-16%	-17%	.
O=C(CSc1nnc(NC(=O)c2ccccc2)s1)NCc1ccco1	.	3.2µM*	4.8µM*	2.8µM*	?
O=C(NC(Cc1ccccc1)c1nc2ccccc2[nH]1)c1ccc(Cl)c([N+](=O)[O-])c1 (configuration not stated)	.	9%	-8%	-1%	-2%
O=C(COC(=O)COc1ccccc1F)Nc1ccc(Cl)cn1	.	-2%	-8%	-2%	-2%
COc1ccc(C(=O)NCc2nnc(SCC(=O)Nc3ccccc3OC)n2C)cc1	6%	-6%	15µM*	-4%	2%
COc1ccc(OC)c(NC(=O)c2ccc(OC3CSC3)cc2)c1	-12%	0%	11µM*	-2%	23%
O=C(CNC(=O)c1ccccc1F)OCc1nc2ccccc2s1	15%	4%	17µM*	-2%	14%
CCC(=O)Nc1cccc(C(=O)Nc2nccs2)c1	.	11%	?	11%	1%
CCCCC[C@H](O)/C=C/[C@H]1OC(=O)C[C@H](O)[C@@H]1C/C=C\CCCC(=O)O	-4%	.	.	.	.
O=C(Nc1cccc(-c2cn3ccccc3n2)c1)c1cccs1	.	13%	3.4µM*	21%	?
Cc1cc(Cl)ccc1OCC(=O)NNC(=O)c1ccco1	.	26%	9.5µM*	10%	?
SMILES	SMN2 splice enh	Rab9 prom act	FLuc modulator	NPC1 prom act	ELG1 genotoxic
COc1ccc(/C(O)=C/c2nc3ccccc3n(-c3ccccc3)c2=O)cc1	-26%	26%	7.6µM*	-3%	21%
Cc1cc(C(=O)COC(=O)c2cc(O)c3ccccc3c2O)c(C)n1CC1CCCO1 (configuration not stated)	1%	13%	19µM*	8%	2%
O=C(c1cccc(Cl)c1)N1CCN(c2ccc(N3CCOCC3)nn2)CC1	.	-1%	3%	-3%	3%
O=C(Nc1nnc(SCC(=O)N2CCCC2)s1)C1CC(=O)N(c2ccccc2)C1 (configuration not stated)	.	0%[1.84 µM]	-1%	2%	11%
C=C[C@](C)(O)CCC=C(C)C	-9%	.	.	.	.
CCOC(=O)c1ccc(CC2S/C(=C(\C#N)C(C)=O)NC2=O)cc1 (configuration not stated)	18%	-3%	?	1%	?
CCc1ccc(OC(C)C(=O)Nc2c(C(=O)c3ccccc3)oc3ccccc23)cc1 (configuration not stated)	2%	.	-2%	.	.
CN(c1cccc(NC(=O)Nc2cccc(Cl)c2)c1)S(C)(=O)=O	-30%	-1%	17µM*	15%	0%
COC(=O)C1=C(O)/C(=C\c2sccc2C)N=C1C	1%	-3%	?	-1%	1%

Assay outcomes from PubChem.
